The test system of experiment [1] is DLD1. Nature of the experiment: cell viability (CellTiter-Glo) relative to plate median (fraction of plate median); higher = more viable cells. Particulars: 5 µM; treatment time 24 h; reporter: 7TFP. In outline:
(§1)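 Values are well luminescence normalised to the plate median, from either a firefly luciferase or a CellTiterGlo readout on parallel plates. The cells, colorectal cancer lines stably transduced with lentiviral 7TFP or TCF4/Wnt firefly luciferase reporters, were treated with library compounds at a final 5 µM for 24 h. The mean of two independent replicates is listed.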

A further experiment has as its system HCT116. Described as above. Particulars: 5 µM; treatment time 24 h; reporter: TCF4/Wnt. In outline: as §1
Experiment [2] deals with SW480. The description is as above. Particulars: 5 µM; treatment time 24 h; reporter: 7TFP. In outline:
as §1

In experiment [3] the test system is DLD1. Put plainly: TCF/Wnt firefly luciferase reporter signal relative to plate median (fraction of plate median); higher = higher Wnt reporter signal. Particulars: 5 µM; treatment time 24 h; reporter: 7TFP. The method, boiled down:
as §1
(In general: Reporter assays use an easily measured gene product as a stand-in for the process of interest.)

Experiment [4] concerns SW480. The description is as above. Particulars: 5 µM; treatment time 24 h; reporter: 7TFP. In outline:
as §1

± gives the standard deviation of the averaged measurements.

In the case of `CCn1cc(C(=O)O)c(=O)c2ccc(C)nc21`, the values for the cell viability in the experiment on DLD1 [1], in the experiment on HCT116 and in the experiment on SW480 [2] were 0.975 ± 0.16, 0.9905 ± 0.0078 and 0.975 ± 0.016, respectively. Further, the “TCF/Wnt firefly luciferase reporter signal” value was found to be 1.07 ± 0.12 in the experiment on DLD1 [3] and 1.02 ± 0.028 with SW480 [4].

For the molecule `N=C(N)N/N=C/c1c(Cl)cccc1Cl`, the cell viability in the experiment with DLD1 [1] was determined as 0.976 ± 0.028; in the experiment with HCT116, 1.02 ± 0.042; in the experiment with SW480 [2] it was 1.02 ± 0.014. The “TCF/Wnt firefly luciferase reporter signal” value with DLD1 [3] worked out at 1.02 ± 0.021; with SW480 [4], 1.05 ± 0.064.

On to `CN(C)CC/C=C1/c2ccccc2Sc2ccc(Cl)cc21`, for which the cell viability in the experiment on DLD1 [1] stood at 0.835 ± 0.21; in the experiment on HCT116, 0.98 ± 0.019; in the experiment with SW480 [2], 0.934 ± 0.016. Moreover, the “TCF/Wnt firefly luciferase reporter signal” value was found to be 1.07 ± 0.042 in the experiment on DLD1 [3] and 0.967 ± 0.061 with SW480 [4].

As to `O=C(O)C1(C(=O)O)CCC1.[NH2-].[NH2-].[Pt+2]`, the results for the cell viability in the experiment on DLD1 [1], with HCT116 and in the experiment with SW480 [2] were 1.02 ± 0.059, 1.08 ± 0.15 and 0.97 ± 0.028, respectively. For the same molecule, the “TCF/Wnt firefly luciferase reporter signal” value in the experiment with DLD1 [3] worked out at 1.15 ± 0.099; in the experiment with SW480 [4], 1 ± 0.039.

With `CCCCCCCCCc1ccc(OCCOCCOCCOCCOCCOCCOCCOCCOCCO)cc1`, the results for the cell viability in the experiment on DLD1 [1], in the experiment on HCT116 and in the experiment on SW480 [2] were 0.985 ± 0.064, 0.947 ± 0.036 and 0.998 ± 0.032, respectively. Besides, the “TCF/Wnt firefly luciferase reporter signal” value with DLD1 [3] was determined as 1 ± 0.18; in the experiment on SW480 [4] it was 0.904 ± 0.088.

On to `CC(=O)O[C@@H]1CC2C(C)(C)[C@H](O)C=C[C@]2(C)C2CC[C@@]3(C)[C@H](c4ccoc4)OC(=O)C4OC43[C@@]21C` (stereo not given in full), for which the cell viability with DLD1 [1] amounted to 1.05 ± 0.064; with HCT116 it was 1.08 ± 0.092; with SW480 [2], 1.06 ± 0.028. Further, the “TCF/Wnt firefly luciferase reporter signal” value in the experiment on DLD1 [3] stood at 0.97 ± 0.042; in the experiment on SW480 [4] it was 0.926 ± 0.1.

Regarding `CC(=O)NCCCCCC(=O)O`, the cell viability with DLD1 [1] was 0.987 ± 0.047; in the experiment with HCT116, 1.01 ± 0.027; in the experiment on SW480 [2] it was 1.035 ± 0.0071. The figures for the “TCF/Wnt firefly luciferase reporter signal” value with DLD1 [3] and in the experiment on SW480 [4] were 1.01 ± 0.068 and 1.04 ± 0.07, respectively.

In the case of `CC(C)=CCc1cccc2c(C[C@@H]3NC(=O)[C@H](C)NC3=O)c[nH]c12` [Terezine D], the cell viability worked out at 1.03 ± 0.021 in the experiment on DLD1 [1], 0.9635 ± 0.0021 in the experiment with HCT116 and 0.981 ± 0.084 with SW480 [2]. In addition, the “TCF/Wnt firefly luciferase reporter signal” value with DLD1 [3] amounted to 1.12 ± 0.31; in the experiment on SW480 [4], 0.92 ± 0.0099.

Turning to `CC1(C)NC(=O)N(c2ccc([N+](=O)[O-])c(C(F)(F)F)c2)C1=O`, the results for the cell viability with DLD1 [1], in the experiment on HCT116 and in the experiment with SW480 [2] were 1.05 ± 0.084, 0.983 ± 0.052 and 1 ± 0.042, respectively. In addition, the entries for the “TCF/Wnt firefly luciferase reporter signal” value with DLD1 [3] and in the experiment on SW480 [4] were 1.02 ± 0.014 and 0.961 ± 0.044, respectively.

Take `COc1cc2c3cc1Oc1cc(ccc1O)C[C@@H]1c4c(cc(OC)c(O)c4Oc4ccc(cc4)C[C@@H]3N(C)CC2)CC[N+]1(C)C`: the cell viability in the experiment with DLD1 [1] stood at 0.992 ± 0.012; in the experiment on HCT116, 1.01 ± 0.1; with SW480 [2], 1.01 ± 0.045. The “TCF/Wnt firefly luciferase reporter signal” value in the experiment with DLD1 [3] was 0.977 ± 0.089; in the experiment on SW480 [4], 1.07 ± 0.05.

On to `CN(C)CCCN1c2ccccc2CCc2ccc(Cl)cc21`, for which the cell viability in the experiment on DLD1 [1] was determined as 1.04; in the experiment with HCT116, 0.984 ± 0.051; in the experiment on SW480 [2], 1.06 ± 0.021. Moreover, the “TCF/Wnt firefly luciferase reporter signal” value amounted to 1.06 ± 0.1 in the experiment on DLD1 [3] and 1.01 ± 0.055 in the experiment with SW480 [4].

On to `CC(=O)NCCc1ccc(O)cc1` [N-(p-Hydroxyphenyl)ethylacetamide], for which the cell viability with DLD1 [1] came to 1.02 ± 0.04; in the experiment with HCT116, 1.09 ± 0.057; in the experiment on SW480 [2], 1.06 ± 0.021. Also, the “TCF/Wnt firefly luciferase reporter signal” value with DLD1 [3] came out at 0.99 ± 0.099; in the experiment with SW480 [4] it was 1.14 ± 0.021.

Turning to `COc1c2occc2cc2ccc(=O)oc12`, the cell viability is 1.04 ± 0.05 with DLD1 [1], 1.02 ± 0.089 in the experiment with HCT116 and 1.05 ± 0.014 with SW480 [2]. The “TCF/Wnt firefly luciferase reporter signal” value in the experiment with DLD1 [3] is 1.09 ± 0.21; in the experiment on SW480 [4], 1.1 ± 0.057.

With `C=CCSCC=C`, the cell viability worked out at 0.9785 ± 0.0078 in the experiment on DLD1 [1], 0.967 ± 0.047 with HCT116 and 0.98 ± 0.029 in the experiment on SW480 [2]. Also, the “TCF/Wnt firefly luciferase reporter signal” value in the experiment with DLD1 [3] was 0.959 ± 0.015; in the experiment with SW480 [4] it was 0.95 ± 0.05.

As for `CC(=O)O[C@H]1C[C@@]2(C)[C@@H](C[C@@H](O)[C@H]3[C@@]4(C)CC[C@@H](O)[C@@H](C)[C@@H]4CC[C@@]32C)/C1=C(\CCC=C(C)C)C(=O)O`, the cell viability in the experiment with DLD1 [1] amounted to 1.04 ± 0.05; in the experiment on HCT116, 1 ± 0.054; with SW480 [2], 1.04 ± 0.028. Besides, the entries for the “TCF/Wnt firefly luciferase reporter signal” value in the experiment on DLD1 [3] and in the experiment with SW480 [4] were 1.12 ± 0.05 and 1.06 ± 0.064, respectively.

These data come from the supplement of paper PMC6522484.
